Data reported in the supplement of paper PMC11732987, “Enantioselective OTUD7B fragment discovery through chemoproteomics screening and high-throughput optimisation” (Communications Chemistry, 2025).

What was measured:
Test in all cases: log2 ratio of Biotin-Ahx-Ub-VS probe labelling (fragment/DMSO); higher = less target engagement (more negative = stronger competition), active = hit call of the paper (q ≤ 0.05, log2 ratio ≤ -1)
Conditions in all cases: compound concentration: 200 uM; treatment time: 3 h
OTUD6B = molecular target: T1, OTUD6B (UniProt Q8N6M0)
T1 sequence (whole entry): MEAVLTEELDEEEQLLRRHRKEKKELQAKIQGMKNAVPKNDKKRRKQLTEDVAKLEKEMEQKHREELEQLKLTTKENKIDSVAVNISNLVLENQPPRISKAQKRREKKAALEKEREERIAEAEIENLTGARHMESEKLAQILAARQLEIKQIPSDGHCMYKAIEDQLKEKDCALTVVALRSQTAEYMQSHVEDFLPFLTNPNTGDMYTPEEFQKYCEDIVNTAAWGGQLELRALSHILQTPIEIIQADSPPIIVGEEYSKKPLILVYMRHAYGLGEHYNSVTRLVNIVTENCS
Summary of the method: (§1)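 Labelling with Biotin-Ahx-Ub-VS (0.5 µM final, 1 h) followed a 3 h triplicate treatment of HEK293T lysate (495 µg per sample, Tris/CHAPS/IGEPAL buffer with protease inhibitors) with fragment at 200 µM or vehicle. Labelled DUBs were NeutrAvidin-enriched, digested with LysC and trypsin, and run by diaPASEF LC-MS/MS. The values, average log2 fragment/vehicle ratios by unpaired t-test, come from global-median-normalised Spectronaut label-free quantities. Proteins with ≥2 unique peptides were used.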

OTUD7B = molecular target: T2, OTUD7B (UniProt Q6GQQ9)
T2 sequence (whole entry): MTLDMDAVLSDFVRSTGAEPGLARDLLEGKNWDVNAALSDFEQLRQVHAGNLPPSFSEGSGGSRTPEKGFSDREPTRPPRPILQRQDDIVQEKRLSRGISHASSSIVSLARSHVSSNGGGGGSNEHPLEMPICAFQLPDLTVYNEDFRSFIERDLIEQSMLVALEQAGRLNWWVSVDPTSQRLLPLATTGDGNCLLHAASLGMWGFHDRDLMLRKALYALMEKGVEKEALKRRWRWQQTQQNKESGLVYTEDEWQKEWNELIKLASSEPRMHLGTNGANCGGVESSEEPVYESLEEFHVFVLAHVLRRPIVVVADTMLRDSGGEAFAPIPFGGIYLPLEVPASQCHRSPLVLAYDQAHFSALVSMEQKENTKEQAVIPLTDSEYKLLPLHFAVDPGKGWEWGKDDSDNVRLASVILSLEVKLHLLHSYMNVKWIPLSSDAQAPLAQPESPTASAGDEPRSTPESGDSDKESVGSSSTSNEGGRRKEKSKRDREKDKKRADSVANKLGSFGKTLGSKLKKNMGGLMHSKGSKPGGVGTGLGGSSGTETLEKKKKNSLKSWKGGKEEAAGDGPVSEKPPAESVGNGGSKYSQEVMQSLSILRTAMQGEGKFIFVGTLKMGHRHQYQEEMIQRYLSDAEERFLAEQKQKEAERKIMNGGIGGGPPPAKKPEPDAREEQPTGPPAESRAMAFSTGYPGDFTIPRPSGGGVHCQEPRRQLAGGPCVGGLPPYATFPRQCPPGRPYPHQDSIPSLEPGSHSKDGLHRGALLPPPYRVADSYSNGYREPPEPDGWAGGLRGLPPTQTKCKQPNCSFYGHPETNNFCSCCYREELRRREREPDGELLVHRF
Summary of the method: as §1

PRPF8 = PRPF8 (UniProt Q6P2Q9)
Summary of the method: as §1

PSMD7 = molecular target: T3, PSMD7 (UniProt P51665)
T3 sequence (whole entry): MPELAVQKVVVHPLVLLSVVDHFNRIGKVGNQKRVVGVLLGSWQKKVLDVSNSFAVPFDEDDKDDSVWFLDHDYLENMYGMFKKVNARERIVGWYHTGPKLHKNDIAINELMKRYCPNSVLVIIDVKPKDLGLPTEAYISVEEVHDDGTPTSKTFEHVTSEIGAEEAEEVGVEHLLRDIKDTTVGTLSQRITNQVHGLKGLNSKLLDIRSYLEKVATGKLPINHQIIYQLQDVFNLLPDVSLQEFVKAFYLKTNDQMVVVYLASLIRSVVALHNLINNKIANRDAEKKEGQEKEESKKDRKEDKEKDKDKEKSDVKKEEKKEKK
Summary of the method: as §1

UCHL1 = UCHL1 (UniProt P09936)
Chain of UCHL1 (P09936 whole entry, looked up): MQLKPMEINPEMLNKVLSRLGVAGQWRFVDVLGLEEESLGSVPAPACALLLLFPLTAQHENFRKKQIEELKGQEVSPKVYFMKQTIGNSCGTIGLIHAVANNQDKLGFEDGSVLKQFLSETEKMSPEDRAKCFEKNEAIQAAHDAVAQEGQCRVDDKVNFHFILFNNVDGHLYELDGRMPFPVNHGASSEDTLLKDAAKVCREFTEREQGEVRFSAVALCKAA
Summary of the method: as §1

UCHL3 = molecular target: T4, UCHL3 (UniProt P15374)
T4 sequence (whole entry): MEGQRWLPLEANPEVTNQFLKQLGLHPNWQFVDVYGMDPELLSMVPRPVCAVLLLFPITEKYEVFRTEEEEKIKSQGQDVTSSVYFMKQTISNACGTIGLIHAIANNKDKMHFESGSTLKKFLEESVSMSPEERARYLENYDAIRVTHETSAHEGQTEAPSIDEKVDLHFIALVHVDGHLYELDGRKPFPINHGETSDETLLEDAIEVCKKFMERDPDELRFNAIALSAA
Summary of the method: as §1

UCHL5 = molecular target: T5, UCHL5 (UniProt Q9Y5K5)
T5 sequence (whole entry): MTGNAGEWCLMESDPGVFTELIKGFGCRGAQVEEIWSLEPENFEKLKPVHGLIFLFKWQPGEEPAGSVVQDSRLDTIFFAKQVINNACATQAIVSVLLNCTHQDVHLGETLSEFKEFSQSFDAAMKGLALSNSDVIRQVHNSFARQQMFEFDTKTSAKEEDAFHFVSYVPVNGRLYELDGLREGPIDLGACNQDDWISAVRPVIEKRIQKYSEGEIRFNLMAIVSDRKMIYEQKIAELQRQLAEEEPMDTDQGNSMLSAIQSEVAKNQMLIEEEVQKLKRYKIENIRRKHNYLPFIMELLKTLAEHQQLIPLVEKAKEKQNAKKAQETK
Summary of the method: as §1

USP10 = USP10 (UniProt Q14694)
Chain of USP10 (Q14694 whole entry): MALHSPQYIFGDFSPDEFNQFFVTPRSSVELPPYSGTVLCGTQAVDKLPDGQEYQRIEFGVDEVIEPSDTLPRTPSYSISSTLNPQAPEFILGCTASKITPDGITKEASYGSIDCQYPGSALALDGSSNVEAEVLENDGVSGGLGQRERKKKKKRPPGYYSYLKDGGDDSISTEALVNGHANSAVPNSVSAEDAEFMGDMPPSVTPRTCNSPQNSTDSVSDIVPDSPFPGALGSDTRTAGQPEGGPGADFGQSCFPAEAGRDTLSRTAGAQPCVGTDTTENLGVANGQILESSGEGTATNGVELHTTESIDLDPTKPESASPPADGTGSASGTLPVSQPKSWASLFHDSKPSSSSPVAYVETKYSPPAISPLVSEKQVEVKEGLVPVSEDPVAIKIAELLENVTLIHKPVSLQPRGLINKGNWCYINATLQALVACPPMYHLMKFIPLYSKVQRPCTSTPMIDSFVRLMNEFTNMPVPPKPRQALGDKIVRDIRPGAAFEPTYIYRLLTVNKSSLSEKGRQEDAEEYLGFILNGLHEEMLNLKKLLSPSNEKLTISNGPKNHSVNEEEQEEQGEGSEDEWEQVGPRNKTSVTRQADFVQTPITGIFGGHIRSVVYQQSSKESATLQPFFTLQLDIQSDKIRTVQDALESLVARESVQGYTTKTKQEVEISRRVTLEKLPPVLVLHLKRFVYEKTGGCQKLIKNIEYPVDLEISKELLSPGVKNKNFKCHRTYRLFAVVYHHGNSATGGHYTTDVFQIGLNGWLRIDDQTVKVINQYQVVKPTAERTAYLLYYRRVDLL
Summary of the method: as §1

USP15 = molecular target: T6, USP15 (UniProt Q9Y4E8)
T6 sequence (whole entry): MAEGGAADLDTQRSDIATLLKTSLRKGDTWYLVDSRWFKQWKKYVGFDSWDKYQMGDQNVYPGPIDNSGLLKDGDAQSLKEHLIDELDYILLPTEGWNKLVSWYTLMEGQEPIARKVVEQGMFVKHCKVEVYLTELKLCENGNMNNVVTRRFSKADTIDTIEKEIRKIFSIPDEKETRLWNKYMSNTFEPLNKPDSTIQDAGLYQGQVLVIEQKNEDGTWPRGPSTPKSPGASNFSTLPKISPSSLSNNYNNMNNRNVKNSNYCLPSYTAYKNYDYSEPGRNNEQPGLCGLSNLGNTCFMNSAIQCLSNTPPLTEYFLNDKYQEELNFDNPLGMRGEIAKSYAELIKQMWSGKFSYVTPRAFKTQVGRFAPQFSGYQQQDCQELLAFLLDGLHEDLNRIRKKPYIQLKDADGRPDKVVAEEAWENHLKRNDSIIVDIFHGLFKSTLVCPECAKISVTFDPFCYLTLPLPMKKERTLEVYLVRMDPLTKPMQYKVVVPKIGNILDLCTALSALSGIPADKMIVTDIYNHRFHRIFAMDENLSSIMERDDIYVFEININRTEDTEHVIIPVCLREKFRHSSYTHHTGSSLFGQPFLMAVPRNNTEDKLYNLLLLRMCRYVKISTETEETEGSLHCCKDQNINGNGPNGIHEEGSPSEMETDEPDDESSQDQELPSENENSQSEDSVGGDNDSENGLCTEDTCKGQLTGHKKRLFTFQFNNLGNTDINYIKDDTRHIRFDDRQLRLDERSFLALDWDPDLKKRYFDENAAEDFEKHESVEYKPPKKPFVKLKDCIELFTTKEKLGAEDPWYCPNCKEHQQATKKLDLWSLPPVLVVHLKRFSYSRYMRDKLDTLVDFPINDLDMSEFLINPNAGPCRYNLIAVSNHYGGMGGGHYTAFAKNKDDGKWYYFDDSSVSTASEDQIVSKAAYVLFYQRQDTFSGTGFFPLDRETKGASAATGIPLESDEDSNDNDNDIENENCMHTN
Summary of the method: as §1

USP16 = USP16 (UniProt Q9Y5T5)
Chain of USP16 (Q9Y5T5 whole entry, looked up): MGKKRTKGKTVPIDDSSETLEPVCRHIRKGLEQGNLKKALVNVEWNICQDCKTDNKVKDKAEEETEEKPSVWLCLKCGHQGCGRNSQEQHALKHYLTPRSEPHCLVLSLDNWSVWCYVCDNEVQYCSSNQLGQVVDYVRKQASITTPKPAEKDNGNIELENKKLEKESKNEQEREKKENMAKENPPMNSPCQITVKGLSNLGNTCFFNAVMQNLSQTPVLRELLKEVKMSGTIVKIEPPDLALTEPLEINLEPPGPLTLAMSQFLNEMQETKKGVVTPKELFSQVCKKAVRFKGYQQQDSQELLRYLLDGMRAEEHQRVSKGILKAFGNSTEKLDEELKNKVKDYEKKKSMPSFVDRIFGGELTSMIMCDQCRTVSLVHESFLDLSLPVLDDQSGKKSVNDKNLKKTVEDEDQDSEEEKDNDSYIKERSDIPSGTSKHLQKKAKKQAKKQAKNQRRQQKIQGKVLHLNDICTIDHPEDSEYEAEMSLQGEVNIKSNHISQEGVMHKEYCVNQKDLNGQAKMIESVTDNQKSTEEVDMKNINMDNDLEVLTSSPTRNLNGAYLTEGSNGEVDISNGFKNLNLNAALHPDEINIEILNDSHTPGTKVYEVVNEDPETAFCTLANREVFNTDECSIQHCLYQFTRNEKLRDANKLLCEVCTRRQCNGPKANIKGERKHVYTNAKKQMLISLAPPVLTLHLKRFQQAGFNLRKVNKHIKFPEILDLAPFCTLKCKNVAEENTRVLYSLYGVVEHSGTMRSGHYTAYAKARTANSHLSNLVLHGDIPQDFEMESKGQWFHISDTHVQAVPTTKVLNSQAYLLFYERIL
Summary of the method: as §1

Measured: log2 ratio of Biotin-Ahx-Ub-VS probe labelling

O=C(CCl)N1CCN(C(=O)Nc2ccccc2)CC1
inactive: OTUD6B 0.0713 | OTUD7B -0.112 | PRPF8 -0.00577 | PSMD7 0.0846 | UCHL3 -0.441 | UCHL5 0.033 | USP10 -0.135 | USP15 -0.101 | USP16 0.0643
active: UCHL1 -1.33
